# Measured values: article PMC7862700, “An all-to-all approach to the identification of sequence-specific readers for epigenetic DNA modifications on cytosine”
# How the values were obtained:
# Experiment in all cases: DAPPL (digital affinity profiling via proximity ligation, sequencing); 10 mM Tris-HCl pH 7.5, 50 mM NaCl, 1 mM DTT, 4% glycerol, room temperature, 30 min; GST-TFs on glutathione beads, 16-mer random dsDNA library, 0.1% formaldehyde crosslink after washing; high values mean tight binding
# FLI1 = target: T1, FLI1 (Homo sapiens, UniProt Q01543 1-452); details: protein: recombinant; tags: N-terminal GST; dsDNA, one strand shown
# T1 sequence: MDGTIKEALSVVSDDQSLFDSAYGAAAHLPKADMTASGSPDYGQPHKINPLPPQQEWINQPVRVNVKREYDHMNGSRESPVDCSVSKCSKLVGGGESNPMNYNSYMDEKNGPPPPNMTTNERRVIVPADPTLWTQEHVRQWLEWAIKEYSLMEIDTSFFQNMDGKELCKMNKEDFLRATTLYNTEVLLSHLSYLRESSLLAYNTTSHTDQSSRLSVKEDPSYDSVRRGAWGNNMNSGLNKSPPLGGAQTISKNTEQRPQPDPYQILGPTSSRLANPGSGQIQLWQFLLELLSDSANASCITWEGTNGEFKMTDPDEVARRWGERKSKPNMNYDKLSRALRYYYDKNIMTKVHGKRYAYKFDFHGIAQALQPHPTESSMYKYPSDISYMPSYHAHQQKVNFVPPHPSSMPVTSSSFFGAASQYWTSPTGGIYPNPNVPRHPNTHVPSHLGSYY
# Summary of the method: (§1)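 Human transcription factors were made in yeast as GST fusions, captured on glutathione beads and barcoded with DNA. With a tag-only sample included, the pool was incubated with 200 nmole of a random double-stranded 16-mer DNA library in Tris/NaCl/DTT/glycerol buffer at room temperature for 30 min, then crosslinked with 0.1% formaldehyde after washing, ligated by proximity, amplified and sequenced. For binding signal, each hexamer's read frequency for a factor is divided by its frequency for the tag-only sample.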
# ELF1 = ELF1 (Homo sapiens, UniProt P32519 1-619); details: protein: recombinant; tags: N-terminal GST; dsDNA, one strand shown
# Summary of the method: as §1
# SPIB = SPIB (Homo sapiens, UniProt Q01892 1-262); details: protein: recombinant; tags: N-terminal GST; dsDNA, one strand shown
# Summary of the method: as §1
# HSF1 = HSF1 (Homo sapiens, UniProt Q00613 1-529); details: protein: recombinant; tags: N-terminal GST; chain copies: 3; dsDNA, one strand shown
# Summary of the method: as §1
# ELK4 = target: T2, ELK4 (Homo sapiens, UniProt P28324-2 1-405); details: protein: recombinant; tags: N-terminal GST; dsDNA, one strand shown
# T2 sequence: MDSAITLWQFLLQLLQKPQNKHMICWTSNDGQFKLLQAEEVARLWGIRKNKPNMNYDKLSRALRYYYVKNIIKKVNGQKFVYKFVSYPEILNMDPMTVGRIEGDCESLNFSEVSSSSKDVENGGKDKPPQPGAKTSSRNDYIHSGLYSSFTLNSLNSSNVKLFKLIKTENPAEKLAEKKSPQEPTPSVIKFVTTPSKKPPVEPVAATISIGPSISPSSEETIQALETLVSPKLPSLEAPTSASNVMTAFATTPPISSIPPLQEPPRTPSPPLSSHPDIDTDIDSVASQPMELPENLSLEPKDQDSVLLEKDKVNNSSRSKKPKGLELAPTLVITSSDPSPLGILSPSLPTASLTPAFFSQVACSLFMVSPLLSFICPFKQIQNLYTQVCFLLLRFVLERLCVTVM
# Summary of the method: as §1
# ELF3 = target: T3, ELF3 (Homo sapiens, UniProt P78545 1-371); details: protein: recombinant; tags: N-terminal GST; dsDNA, one strand shown
# T3 sequence: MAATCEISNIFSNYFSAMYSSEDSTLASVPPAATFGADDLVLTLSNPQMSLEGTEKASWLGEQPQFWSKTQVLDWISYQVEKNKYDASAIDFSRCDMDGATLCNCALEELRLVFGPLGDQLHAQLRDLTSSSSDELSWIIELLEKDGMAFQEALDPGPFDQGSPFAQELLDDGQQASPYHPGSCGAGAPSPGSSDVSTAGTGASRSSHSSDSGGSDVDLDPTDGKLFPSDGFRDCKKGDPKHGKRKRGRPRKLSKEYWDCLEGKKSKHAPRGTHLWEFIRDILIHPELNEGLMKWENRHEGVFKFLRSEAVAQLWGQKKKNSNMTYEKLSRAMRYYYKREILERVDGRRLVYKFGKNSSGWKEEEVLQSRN
# Summary of the method: as §1
# ETV7 = target: T4, ETV7 (Homo sapiens, UniProt Q9Y603 1-341); details: protein: recombinant; tags: N-terminal GST; dsDNA, one strand shown
# T4 sequence: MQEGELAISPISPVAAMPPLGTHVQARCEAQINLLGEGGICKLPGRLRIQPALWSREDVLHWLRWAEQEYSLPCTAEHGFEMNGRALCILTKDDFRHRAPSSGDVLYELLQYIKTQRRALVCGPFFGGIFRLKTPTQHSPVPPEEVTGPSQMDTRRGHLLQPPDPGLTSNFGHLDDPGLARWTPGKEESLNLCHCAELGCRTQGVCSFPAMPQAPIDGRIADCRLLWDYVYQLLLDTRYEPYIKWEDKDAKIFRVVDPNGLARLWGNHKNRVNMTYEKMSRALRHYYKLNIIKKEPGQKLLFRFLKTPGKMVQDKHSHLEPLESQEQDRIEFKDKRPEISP
# Summary of the method: as §1
# ELK1 = target: T5, ELK1 (Homo sapiens, UniProt P19419 1-428); details: protein: recombinant; tags: N-terminal GST; dsDNA, one strand shown
# T5 sequence: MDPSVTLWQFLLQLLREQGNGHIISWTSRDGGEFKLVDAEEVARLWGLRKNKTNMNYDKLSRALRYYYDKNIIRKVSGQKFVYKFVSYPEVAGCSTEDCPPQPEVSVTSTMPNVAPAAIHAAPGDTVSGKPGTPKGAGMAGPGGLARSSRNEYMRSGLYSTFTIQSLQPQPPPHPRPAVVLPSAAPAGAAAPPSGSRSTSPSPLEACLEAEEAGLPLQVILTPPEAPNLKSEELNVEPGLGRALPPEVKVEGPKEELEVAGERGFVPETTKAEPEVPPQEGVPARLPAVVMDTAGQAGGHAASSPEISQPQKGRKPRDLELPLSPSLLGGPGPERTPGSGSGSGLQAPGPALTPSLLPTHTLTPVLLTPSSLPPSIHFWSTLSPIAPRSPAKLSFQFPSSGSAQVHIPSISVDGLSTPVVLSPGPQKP
# Summary of the method: as §1
# GABPA = target: T6, GABPA (Homo sapiens, UniProt Q06546 1-454); details: protein: recombinant; tags: N-terminal GST; dsDNA, one strand shown
# T6 sequence: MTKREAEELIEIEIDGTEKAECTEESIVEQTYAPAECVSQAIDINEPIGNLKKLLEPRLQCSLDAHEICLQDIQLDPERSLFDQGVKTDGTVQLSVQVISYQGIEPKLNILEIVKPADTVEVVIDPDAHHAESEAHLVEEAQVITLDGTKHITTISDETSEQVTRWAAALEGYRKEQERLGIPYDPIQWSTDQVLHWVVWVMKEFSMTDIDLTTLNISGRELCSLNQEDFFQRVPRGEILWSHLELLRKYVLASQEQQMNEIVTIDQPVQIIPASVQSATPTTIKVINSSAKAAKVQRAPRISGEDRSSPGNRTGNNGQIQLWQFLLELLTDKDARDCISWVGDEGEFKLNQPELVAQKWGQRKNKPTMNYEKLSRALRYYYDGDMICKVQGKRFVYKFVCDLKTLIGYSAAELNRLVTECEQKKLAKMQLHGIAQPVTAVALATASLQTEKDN
# Summary of the method: as §1
# EHF = target: T7, EHF (Homo sapiens, UniProt Q9NZC4 1-300); details: protein: recombinant; tags: N-terminal GST; dsDNA, one strand shown
# T7 sequence: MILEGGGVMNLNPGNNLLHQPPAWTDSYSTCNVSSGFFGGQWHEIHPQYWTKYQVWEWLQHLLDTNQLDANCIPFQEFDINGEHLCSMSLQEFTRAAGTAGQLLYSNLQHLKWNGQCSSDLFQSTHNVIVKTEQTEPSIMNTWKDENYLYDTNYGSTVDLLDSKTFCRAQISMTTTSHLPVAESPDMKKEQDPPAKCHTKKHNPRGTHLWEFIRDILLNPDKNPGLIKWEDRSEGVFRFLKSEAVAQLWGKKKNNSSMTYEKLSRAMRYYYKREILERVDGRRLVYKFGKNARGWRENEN
# Summary of the method: as §1
# SPIC = target: T8, SPIC (Homo sapiens, UniProt Q8N5J4 1-248); details: protein: recombinant; tags: N-terminal GST; dsDNA, one strand shown
# T8 sequence: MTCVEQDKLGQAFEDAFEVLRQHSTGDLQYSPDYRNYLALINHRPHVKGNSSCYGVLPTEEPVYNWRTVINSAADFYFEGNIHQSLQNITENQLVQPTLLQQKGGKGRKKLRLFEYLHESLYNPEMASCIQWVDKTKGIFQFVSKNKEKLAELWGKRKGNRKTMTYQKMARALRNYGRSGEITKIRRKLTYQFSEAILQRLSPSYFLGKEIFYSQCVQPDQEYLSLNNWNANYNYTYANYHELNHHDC
# Summary of the method: as §1
# ELF4 = ELF4 (Homo sapiens, UniProt Q99607 1-663); details: protein: recombinant; tags: N-terminal GST; dsDNA, one strand shown
# Summary of the method: as §1
# ERF = target: T9, ERF (Homo sapiens, UniProt P50548 1-548); details: protein: recombinant; tags: N-terminal GST; dsDNA, one strand shown
# T9 sequence: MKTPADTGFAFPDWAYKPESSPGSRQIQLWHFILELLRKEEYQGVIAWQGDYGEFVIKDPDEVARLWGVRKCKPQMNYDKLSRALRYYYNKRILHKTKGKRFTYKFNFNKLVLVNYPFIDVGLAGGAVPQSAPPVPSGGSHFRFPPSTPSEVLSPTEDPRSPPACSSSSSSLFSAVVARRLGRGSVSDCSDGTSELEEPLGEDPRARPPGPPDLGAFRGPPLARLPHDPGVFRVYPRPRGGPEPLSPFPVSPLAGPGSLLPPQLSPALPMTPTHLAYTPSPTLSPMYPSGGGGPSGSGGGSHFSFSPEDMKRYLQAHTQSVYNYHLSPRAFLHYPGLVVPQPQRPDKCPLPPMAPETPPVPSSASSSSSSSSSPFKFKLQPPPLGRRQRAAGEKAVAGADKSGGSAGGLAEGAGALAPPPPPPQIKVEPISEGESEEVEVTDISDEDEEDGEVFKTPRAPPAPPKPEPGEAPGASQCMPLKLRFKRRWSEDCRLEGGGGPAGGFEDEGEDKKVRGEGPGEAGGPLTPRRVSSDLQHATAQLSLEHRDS
# Summary of the method: as §1
# ETV6 = ETV6 (Homo sapiens, UniProt P41212 1-452); details: protein: recombinant; tags: N-terminal GST; dsDNA, one strand shown
# Summary of the method: as §1
# ELF1, sequence (P32519 whole entry): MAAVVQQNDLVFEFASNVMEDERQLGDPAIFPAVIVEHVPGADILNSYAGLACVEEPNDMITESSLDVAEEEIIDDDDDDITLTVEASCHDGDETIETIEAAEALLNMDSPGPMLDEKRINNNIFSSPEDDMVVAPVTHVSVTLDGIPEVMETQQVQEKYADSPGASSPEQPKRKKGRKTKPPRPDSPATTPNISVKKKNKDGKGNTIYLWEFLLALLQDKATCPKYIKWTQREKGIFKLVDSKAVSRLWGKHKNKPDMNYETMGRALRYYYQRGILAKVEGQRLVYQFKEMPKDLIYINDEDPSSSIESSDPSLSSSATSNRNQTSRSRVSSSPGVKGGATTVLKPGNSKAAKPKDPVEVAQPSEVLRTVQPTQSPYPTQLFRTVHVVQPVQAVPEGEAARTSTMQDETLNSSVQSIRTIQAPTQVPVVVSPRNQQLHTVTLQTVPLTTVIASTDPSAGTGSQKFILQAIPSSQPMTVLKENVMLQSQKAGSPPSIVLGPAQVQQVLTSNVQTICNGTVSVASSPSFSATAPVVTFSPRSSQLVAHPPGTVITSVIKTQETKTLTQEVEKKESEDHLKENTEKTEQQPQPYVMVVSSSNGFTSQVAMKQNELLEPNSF
# HSF1, sequence (Q00613 whole entry): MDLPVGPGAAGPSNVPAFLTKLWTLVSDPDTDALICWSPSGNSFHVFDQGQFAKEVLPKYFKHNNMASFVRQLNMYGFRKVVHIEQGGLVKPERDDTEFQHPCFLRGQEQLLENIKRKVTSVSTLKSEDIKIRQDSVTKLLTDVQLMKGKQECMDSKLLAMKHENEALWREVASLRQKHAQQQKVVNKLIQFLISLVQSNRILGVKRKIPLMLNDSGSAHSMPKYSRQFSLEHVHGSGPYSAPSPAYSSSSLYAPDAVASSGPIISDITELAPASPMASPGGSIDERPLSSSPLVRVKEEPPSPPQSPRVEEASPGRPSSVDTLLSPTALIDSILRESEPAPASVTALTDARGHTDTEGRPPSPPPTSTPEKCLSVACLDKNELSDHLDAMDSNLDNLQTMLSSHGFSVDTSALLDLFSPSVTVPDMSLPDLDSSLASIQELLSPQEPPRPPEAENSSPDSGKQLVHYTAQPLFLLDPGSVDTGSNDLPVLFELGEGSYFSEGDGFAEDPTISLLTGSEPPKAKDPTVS
# ETV6, sequence (P41212 whole entry): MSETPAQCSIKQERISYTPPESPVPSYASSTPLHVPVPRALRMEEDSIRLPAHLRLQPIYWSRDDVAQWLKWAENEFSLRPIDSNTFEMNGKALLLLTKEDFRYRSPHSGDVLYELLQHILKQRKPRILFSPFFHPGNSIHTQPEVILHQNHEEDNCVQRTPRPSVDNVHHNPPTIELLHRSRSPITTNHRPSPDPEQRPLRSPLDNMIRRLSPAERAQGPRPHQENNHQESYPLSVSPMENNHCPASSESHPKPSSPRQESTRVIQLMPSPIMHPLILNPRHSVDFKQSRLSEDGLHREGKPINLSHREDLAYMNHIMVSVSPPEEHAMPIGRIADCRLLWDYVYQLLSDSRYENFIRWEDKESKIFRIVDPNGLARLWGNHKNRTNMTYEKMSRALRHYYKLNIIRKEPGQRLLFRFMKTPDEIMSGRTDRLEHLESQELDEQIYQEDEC
# ELF4, sequence (Q99607 whole entry): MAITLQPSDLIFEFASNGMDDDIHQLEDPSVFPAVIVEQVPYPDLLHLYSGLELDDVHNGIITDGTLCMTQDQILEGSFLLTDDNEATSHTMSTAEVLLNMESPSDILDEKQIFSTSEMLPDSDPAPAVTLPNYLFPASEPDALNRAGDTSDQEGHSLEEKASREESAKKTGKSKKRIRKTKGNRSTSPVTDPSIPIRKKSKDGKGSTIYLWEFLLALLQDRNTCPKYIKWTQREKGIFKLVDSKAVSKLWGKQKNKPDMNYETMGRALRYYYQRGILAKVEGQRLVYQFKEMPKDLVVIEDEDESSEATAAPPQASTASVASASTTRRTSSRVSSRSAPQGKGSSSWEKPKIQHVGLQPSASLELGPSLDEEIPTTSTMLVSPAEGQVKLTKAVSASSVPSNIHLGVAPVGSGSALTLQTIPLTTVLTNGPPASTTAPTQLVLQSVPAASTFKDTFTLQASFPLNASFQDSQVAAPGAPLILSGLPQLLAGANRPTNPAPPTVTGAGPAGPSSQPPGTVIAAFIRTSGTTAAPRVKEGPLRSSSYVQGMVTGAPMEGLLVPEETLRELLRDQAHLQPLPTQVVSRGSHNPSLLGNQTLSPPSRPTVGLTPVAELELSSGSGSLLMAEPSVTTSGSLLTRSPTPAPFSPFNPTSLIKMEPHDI
# SPIB, sequence (Q01892 whole entry): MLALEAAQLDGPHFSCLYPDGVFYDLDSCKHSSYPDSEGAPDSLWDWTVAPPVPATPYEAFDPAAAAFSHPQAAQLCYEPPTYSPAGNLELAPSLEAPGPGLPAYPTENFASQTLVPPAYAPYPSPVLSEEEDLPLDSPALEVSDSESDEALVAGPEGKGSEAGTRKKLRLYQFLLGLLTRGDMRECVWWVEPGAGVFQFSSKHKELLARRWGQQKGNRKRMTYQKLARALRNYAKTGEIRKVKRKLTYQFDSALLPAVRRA
Sequence,binding signal (FLI1),binding signal (ELF1),binding signal (SPIB),binding signal (HSF1),binding signal (ELK4),binding signal (ELF3),binding signal (ETV7),binding signal (ELK1),binding signal (GABPA),binding signal (EHF),binding signal (SPIC),binding signal (ELF4),binding signal (ERF),binding signal (ETV6)
TTGGAT,"1.02 fold enrichment (6-mer frequency, TF over GST control)","1.01 fold enrichment (6-mer frequency, TF over GST control)","1.07 fold enrichment (6-mer frequency, TF over GST control)","1.21 fold enrichment (6-mer frequency, TF over GST control)","1.04 fold enrichment (6-mer frequency, TF over GST control)","1.04 fold enrichment (6-mer frequency, TF over GST control)","1.01 fold enrichment (6-mer frequency, TF over GST control)",–,–,–,–,–,–,–
CACCTA,"1.06 fold enrichment (6-mer frequency, TF over GST control)","1.02 fold enrichment (6-mer frequency, TF over GST control)",–,–,"1 fold enrichment (6-mer frequency, TF over GST control)","1.18 fold enrichment (6-mer frequency, TF over GST control)","1.08 fold enrichment (6-mer frequency, TF over GST control)","1.01 fold enrichment (6-mer frequency, TF over GST control)","1.04 fold enrichment (6-mer frequency, TF over GST control)","1.05 fold enrichment (6-mer frequency, TF over GST control)","1.09 fold enrichment (6-mer frequency, TF over GST control)","1.1 fold enrichment (6-mer frequency, TF over GST control)","1.06 fold enrichment (6-mer frequency, TF over GST control)","1.02 fold enrichment (6-mer frequency, TF over GST control)"
